From PubChem BioAssay (Tox21)
Results filed as inconclusive are left out. Where a call stands in place of a potency, no number is given. Values without a mark were called inactive. Calls of active or inactive are those of the source. Unless noted, calls follow the shape of the dose curve; as a rule, active = well fitted curve in the direction sought with a large enough effect in the repeat runs; inconclusive = weak or mixed curves; inactive = no such curve, though single readings can be large; an effect the other way counts as inactive or inconclusive.

How the values were obtained:
[1] = qHTS assay to identify small molecule antagonists of the estrogen related receptor (ERR) signaling pathway from Tox21 library - cell viability counter screen (AID 1224834); also: nearly all actives have a fitted effect of over 30% in size; also: potency is read from the fitted curve at half-maximal effect
In short: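 ERR cells, 2,000/well; 6 h settle at 37 C/5% CO2; pin-tool compound transfer in DMSO; 17.5 h at 37 C; CellTiter-Fluor, 30 min; fluorescence intensity.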

[2] = target: Luciferin 4-monooxygenase (Photinus pyralis) (UniProt P08659); experiment: qHTS assay to identify small molecule inhibitors of firefly luciferase (AID 1224835); also: nearly all actives have a fitted effect of over 25% in size; also: potency is read from the fitted curve at half-maximal effect
Chain of Luciferin 4-monooxygenase (Photinus pyralis) (P08659 whole entry, looked up): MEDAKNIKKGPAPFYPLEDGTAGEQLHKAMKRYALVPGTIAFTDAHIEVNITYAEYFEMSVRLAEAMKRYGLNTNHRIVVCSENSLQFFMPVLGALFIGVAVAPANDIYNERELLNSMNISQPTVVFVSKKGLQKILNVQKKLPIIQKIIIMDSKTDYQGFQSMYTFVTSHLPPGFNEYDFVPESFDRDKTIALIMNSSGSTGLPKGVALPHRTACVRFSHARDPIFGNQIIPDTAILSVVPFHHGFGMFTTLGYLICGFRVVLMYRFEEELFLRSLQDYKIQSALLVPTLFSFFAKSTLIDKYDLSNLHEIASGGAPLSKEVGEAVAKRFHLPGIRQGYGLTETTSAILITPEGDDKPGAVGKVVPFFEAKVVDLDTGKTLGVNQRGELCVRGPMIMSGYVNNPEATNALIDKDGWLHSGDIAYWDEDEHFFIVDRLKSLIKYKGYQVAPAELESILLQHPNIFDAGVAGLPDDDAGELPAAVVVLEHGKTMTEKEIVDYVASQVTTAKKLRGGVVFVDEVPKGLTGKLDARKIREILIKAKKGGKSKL
In short: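 Quantitative HTS format; KM concentrations of both substrates. Purified P. pyralis FLuc activity quantified from luminescence images.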

[3] = qHTS assay to identify small molecule agonists of the constitutive androstane receptor (CAR) signaling pathway - cell viability counter screen (AID 1224836); also: nearly all actives have a fitted effect of over 45% in size; also: potency is read from the fitted curve at half-maximal effect
In short: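 Cell viability multiplexed with the CAR agonist screen: CellTiter-Fluor fluorescence after 23 hr at 37 C. HepG2-CYP2B6-hCAR cells got compounds at 15 concentrations with PK11195 at 0.75 uM final.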

[4] = qHTS assay to identify small molecule antagonists of the constitutive androstane receptor (CAR) signaling pathway - cell viability counter screen (AID 1224837); also: nearly all actives have a fitted effect of over 45% in size; also: potency is read from the fitted curve at half-maximal effect
In short: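 Viability was measured with CellTiter-Fluor in a HepG2 line carrying stably transfected hCAR and a CYP2B6-2.2kb construct. Cells were exposed for 23 hr at 37 C to 15 compound concentrations with 50 nM CITCO as agonist.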

[5] = target: Nuclear receptor subfamily 1 group I member 3 (Homo sapiens) (UniProt Q14994); experiment: qHTS assay to identify small molecule antagonists of the constitutive androstane receptor (CAR) signaling pathway (AID 1224838);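 also: HepG2 cells stably expressing hCAR with CYP2B6 luciferase reporter stimulated by CITCO; nearly all actives have a fitted effect of over 40% in size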; also: potency is read from the fitted curve at half-maximal effect
Chain of Nuclear receptor subfamily 1 group I member 3 (Homo sapiens) (Q14994 whole entry, looked up): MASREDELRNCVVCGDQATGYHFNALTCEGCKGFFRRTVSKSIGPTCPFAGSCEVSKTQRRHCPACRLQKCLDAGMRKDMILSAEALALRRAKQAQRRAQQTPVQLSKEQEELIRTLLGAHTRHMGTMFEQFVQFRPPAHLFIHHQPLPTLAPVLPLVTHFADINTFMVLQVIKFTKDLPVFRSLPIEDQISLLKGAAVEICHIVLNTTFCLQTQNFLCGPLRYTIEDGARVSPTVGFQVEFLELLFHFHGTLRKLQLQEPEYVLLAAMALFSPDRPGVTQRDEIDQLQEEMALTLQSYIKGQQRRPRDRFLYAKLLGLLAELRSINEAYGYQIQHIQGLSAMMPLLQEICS
In short: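 Antagonist mode used CITCO at a final 50 nM to activate CAR in human hepatoma HepG2 cells carrying stable hCAR and a 2.2 kb CYP2B6 promoter-luciferase construct. Compounds were tested at 15 concentrations over 24 h, with luminescence as the end point.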

[6] = target: Nuclear receptor subfamily 1 group I member 3 (Homo sapiens) (UniProt Q14994); experiment: qHTS assay to identify small molecule agonists of the constitutive androstane receptor (CAR) signaling pathway (AID 1224839); also: series mostly up to about 92 µM; nearly all actives have a fitted effect of over 15% in size
In short: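 Luminescent ONE-Glo read-out after 24 hr, 37 C exposure of double-stable HepG2-CYP2B6-hCAR reporter cells to a 15-point compound series, in the presence of 0.75 uM PK11195 (final).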

[7] = qHTS assay to identify small molecule antagonists of the estrogen related receptor signaling pathway with the pleiotropic PPARgamma coactivator (PGC) from Tox21 10K library - cell viability counter screen (AID 1224840; active = well fitted cell-killing curve with a large enough effect in the repeat runs, not every such curve was filed as active; also: nearly all actives have a fitted effect of over 40% in size; also: potency is read from the fitted curve at half-maximal effect)
In short: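 Multiplexed viability counter screen in the PGC/ERR cell line: cells treated with DMSO-dissolved compounds for 17.5 hours at 37 C, then viability measured as CellTiter-Fluor fluorescence.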

[8] = target: Thyrotropin receptor (Homo sapiens) (UniProt P16473); experiment: qHTS assay to identify small molecule agonists of the thyroid stimulating hormone receptor (TSHR) signaling pathway (AID 1224843; calls by dose curve; also: nearly all actives have a fitted effect of over 45% in size)
Chain of Thyrotropin receptor (Homo sapiens) (P16473 whole entry, looked up): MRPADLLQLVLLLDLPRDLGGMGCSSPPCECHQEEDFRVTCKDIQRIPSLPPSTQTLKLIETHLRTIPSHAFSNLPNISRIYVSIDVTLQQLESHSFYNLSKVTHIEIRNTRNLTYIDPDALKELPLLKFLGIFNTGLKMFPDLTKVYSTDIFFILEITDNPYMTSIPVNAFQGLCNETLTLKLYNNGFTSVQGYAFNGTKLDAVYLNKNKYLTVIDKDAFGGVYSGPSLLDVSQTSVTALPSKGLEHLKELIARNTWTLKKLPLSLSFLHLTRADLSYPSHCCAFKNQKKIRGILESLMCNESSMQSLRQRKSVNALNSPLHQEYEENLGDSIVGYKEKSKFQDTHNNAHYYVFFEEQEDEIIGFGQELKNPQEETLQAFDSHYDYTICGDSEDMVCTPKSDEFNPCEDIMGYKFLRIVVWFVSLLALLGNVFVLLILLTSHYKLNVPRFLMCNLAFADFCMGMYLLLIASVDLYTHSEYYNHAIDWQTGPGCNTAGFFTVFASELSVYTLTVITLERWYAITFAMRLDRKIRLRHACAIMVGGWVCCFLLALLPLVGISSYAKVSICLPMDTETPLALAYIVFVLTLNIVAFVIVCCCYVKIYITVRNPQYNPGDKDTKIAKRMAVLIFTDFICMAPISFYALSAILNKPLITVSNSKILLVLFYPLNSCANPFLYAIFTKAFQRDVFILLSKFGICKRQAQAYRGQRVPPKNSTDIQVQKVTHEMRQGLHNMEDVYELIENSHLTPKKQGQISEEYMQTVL
In short: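 Using 15 concentrations per compound in triplicate, cAMP production was monitored in TSHR-HEK293 cells after 30 min compound incubation at RT; HTRF reagents followed, with fluorescence intensity recorded after 1 h.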

[9] = qHTS assay to identify small molecule antagonists of the estrogen related receptor signaling pathway with the pleiotropic PPARgamma coactivator (PGC) from Tox21 10K library (AID 1224841; call rule not given here; also: actives are mostly falling curves and most rising ones were filed inactive; nearly all actives have a fitted effect of over 50% in size; also: potency is read from the fitted curve at half-maximal effect)
In short: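 Steps: plate 2,000 PGC/ERR cells per well; incubate 6 h at 37 C with 5% CO2; transfer compounds from DMSO stocks by pin tool; incubate 18 h at 37 C; add One-Glo; measure luminescence 30 min later.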

[10] = qHTS assay to identify small molecule agonists of the estrogen related receptor signaling pathway with the pleiotropic PPARgamma coactivator (PGC) from Tox21 10K library (AID 1224842); also: nearly all actives have a fitted effect of over 15% in size; also: potency is read from the fitted curve at half-maximal effect
In short: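 PGC/ERR reporter cells (NTP line) were seeded 2,000 per well, rested 6 h at 37 C/5% CO2, then pin-dosed with compounds in DMSO for 18 h at 37 C; luciferase read by One-Glo luminescence after 30 min at room temperature.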

SMILES | Potency [1] | Potency [2] | Potency [3] | Potency [4] | Potency [5] | Potency [6] | Potency [7] | Potency [8] | Potency [9] | Potency [10]
C=C(C)c1ccccc1 | inactive | inactive | inactive | inactive | inactive | inactive | inactive | inactive | – | –
O=C1[C@@H]2[C@H]3CC[C@H](C3)[C@@H]2C(=O)N1CCCCN1CCN(c2ncccn2)CC1 | inactive | inactive | inactive | inactive | inactive | inactive | inactive | inactive | – | –
Cc1ccc2nc(N)[nH]c(=O)c2c1Sc1ccncc1 | inactive | inactive | inactive | inactive | inactive | – | inactive | – | inactive | inactive
CC1C(C)(C)C2=C(C(=O)CCC2)C1(C)C (centres undefined) | inactive | inactive | inactive | inactive | inactive | – | inactive | inactive | inactive | inactive
CCN(CC)CCOC(=O)C(c1ccccc1)c1ccccc1 | inactive | inactive | inactive | inactive | inactive | inactive | inactive | inactive | – | –
CCN(Cc1cccc(S(=O)(=O)O)c1)c1ccc(C(=C2C=CC(=[N+](CC)Cc3cccc(S(=O)(=O)O)c3)C=C2)c2ccccc2S(=O)(=O)[O-])cc1 | 30.7 µM (active) | 20.1 µM (active) | 34.5 µM (active) | 34.5 µM (active) | 15.4 µM (active) | – | 27.4 µM (active) | – | 8.67 µM (active) | inactive
Oc1cccc2[nH]ccc12 | inactive | inactive | inactive | inactive | inactive | inactive | inactive | inactive | – | –
CC(=O)OCCC1CCCCC1 | inactive | inactive | inactive | inactive | inactive | – | inactive | – | – | –
Cc1ccc(Cl)cc1N | inactive | inactive | inactive | inactive | inactive | inactive | inactive | inactive | – | –
CCN(CC)CCNC(=O)c1cc(Cl)c(N)cc1OC | inactive | inactive | inactive | inactive | inactive | inactive | inactive | inactive | – | –
CCCC(=O)OC(=O)CCC | inactive | inactive | inactive | inactive | inactive | inactive | inactive | inactive | – | –
COC(OC)OC | inactive | inactive | inactive | inactive | inactive | inactive | inactive | inactive | – | –
CC(C)COC(=O)c1ccc(O)cc1 | inactive | 44.7 µM (active) | inactive | inactive | inactive | – | inactive | – | – | –
COc1ccc(C2C(=O)c3ccccc3C2=O)cc1 | inactive | 3.09 µM (active) | inactive | inactive | inactive | – | inactive | – | inactive | 10.6 µM (active)
